molecular target: T1, Tyrosyl-tRNA synthetase, putative (Trypanosoma cruzi (strain CL Brener)) (UniProt Q4DSP6); assay: Trypanosoma cruzi tyrosyl tRNA synthetase (TcYRS) SOP; format: functional; parameters: scale not given: direction of the effect not stated beside the values; conditions: 30 µM
T1 sequence (whole entry): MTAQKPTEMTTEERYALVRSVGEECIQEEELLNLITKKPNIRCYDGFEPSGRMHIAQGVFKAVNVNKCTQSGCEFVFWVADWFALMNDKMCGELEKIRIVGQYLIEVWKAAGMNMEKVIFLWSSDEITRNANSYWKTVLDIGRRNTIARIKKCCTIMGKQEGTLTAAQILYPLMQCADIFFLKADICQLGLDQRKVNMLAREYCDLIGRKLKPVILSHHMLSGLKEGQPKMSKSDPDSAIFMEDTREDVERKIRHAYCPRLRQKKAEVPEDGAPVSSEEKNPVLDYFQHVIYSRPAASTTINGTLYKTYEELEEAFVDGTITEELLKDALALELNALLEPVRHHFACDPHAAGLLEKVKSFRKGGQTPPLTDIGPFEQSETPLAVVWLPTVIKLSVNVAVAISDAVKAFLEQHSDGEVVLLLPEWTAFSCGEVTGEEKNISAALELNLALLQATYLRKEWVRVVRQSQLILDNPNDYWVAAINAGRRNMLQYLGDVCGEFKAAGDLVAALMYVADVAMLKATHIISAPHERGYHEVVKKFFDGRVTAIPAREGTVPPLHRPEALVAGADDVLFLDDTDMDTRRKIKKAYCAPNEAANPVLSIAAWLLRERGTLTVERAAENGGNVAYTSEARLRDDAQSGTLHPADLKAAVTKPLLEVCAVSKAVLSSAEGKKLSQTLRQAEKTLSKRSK

Compound	Percent Effect [%]
CCN(CC1CN(CCc2ccccn2)CCO1)c1cccnn1 (stereo not given)	1.24
O=C(NCc1ccc(-n2cncn2)nc1)c1ccoc1	18.5
Cc1ccsc1C(=O)N1CC(C(=O)N2CCOCC2)C2(CCOCC2)C1 (stereo not given)	-8.97
Cn1ncc2c(=O)[nH]c(CN3CCCC3CC3CCCCC3)nc21 (stereo not given)	25.9
CCN1C[C@H]2CCN(C(C)=O)CC[C@H]2S1(=O)=O	5.13
COc1ccc(-c2nc(CN3CCOCS3(=O)=O)c(C)o2)cc1	8.64
Cn1nc(C2CN(C(=O)c3cscn3)C2)c2nccnc21	11.7
c1coc(CN2CCCC3(COCCN(Cc4c[nH]nn4)C3)C2)c1 (stereo not given)	10
COCCO[C@@H]1C[C@H]2CN(C(=O)c3cnccn3)CCN2C1	-15
CC(=O)N1CCC(C(=O)c2cc(C)cnc2N)CC1	11.5
Cc1ccc(C(=O)N(C)Cc2cc(Br)cs2)c(=O)[nH]1	7.79
Cc1nc(C)n(CC2CN(CCc3ccncc3)CCO2)n1 (stereo not given)	10
CN(CC(N)=O)S(=O)(=O)c1ccc(F)cc1Cl	21
CC(=O)NCC1CCN(CC2CCOc3ccccc3C2)CC1 (stereo not given)	15.4
Cc1nn(-c2ccccc2)nc1C(=O)N1CCCC1c1cnn(C)c1 (stereo not given)	6.1
CCC1=N[C@@]2(CC[C@@H]3CN(CC4CC4)C[C@@H]32)C(=O)N1C	15.4
Cc1cccc2c1OCCC2NCc1c(C)nn(C)c1N(C)C (stereo not given)	7.32
Cc1ccc(CN2C[C@@H]3COC[C@@H](NS(C)(=O)=O)[C@@H]3C2)o1	17.5
CN(Cc1ccc(Cl)s1)C(=O)NCc1nnc2n1CCC2	18.5
Cn1cnc(S(=O)(=O)N2CCN(Cc3ccco3)CC2)c1Cl	5.13

Compound	Percent Effect [%]
CN(Cc1nc(-c2ccco2)no1)C1CCCN(c2cccnn2)C1 (stereo not given)	21.5
CC(C)(O)CN1CCN(C(=O)c2sccc2C2CC2)CC1	2.53
COc1ccccc1NC(=O)NCC(O)(c1ccccc1)C1CC1 (stereo not given)	10
O=C(c1cccnc1)N1CCCC2(CCN(c3ccsc3)C2=O)C1 (stereo not given)	1.28
CC(O)CN1CCN(Cc2csc(-c3ncccn3)n2)CC1 (stereo not given)	15.6
O=C(c1ccc(O)c(Cl)c1)N1CCC(c2n[nH]c(C3CC3)n2)CC1	0
Cn1cnc(S(=O)(=O)NCCCN2CCCCCC2)c1Cl	6.17
CCOC(=O)CCNC(=O)N1CCN(c2nc3ccccc3n2C)CC1	16.7
CC(=O)N1CCCCC1c1nc(N)ncc1-c1ccccc1 (stereo not given)	14.1
Cc1nn(C)c(C)c1-c1cncc(C2CCN(S(C)(=O)=O)CC2)n1	3.85
Cc1nn(C)c(N2CCOCC2)c1CNCc1ccnc(N(C)C)c1	14.1
O=C(C1CCC1)N1CCN(Cc2ccsc2)[C@H]2CS(=O)(=O)C[C@H]21	3.7
CSC(C)C(=O)N1CCCN(Cc2cscn2)CC1 (stereo not given)	9.76
CN(Cc1cccc(F)c1)C1CCN(CCc2ccccn2)CC1	13.4
CNC(=O)[C@H]1CCS(=O)(=O)[C@@H]2CN(Cc3ccc(OC)cc3)C[C@H]12	6.1
O=C(NCC1CC1)[C@@H]1CCO[C@@H]2CCN(Cc3ccco3)C[C@H]21	-10
Cc1ccsc1C(=O)N1CC(C(=O)NCC2CC2)C2(CCOCC2)C1 (stereo not given)	-3.85
CCN(c1ccc(C(=O)N2CCCC2)cc1)S(=O)(=O)CC	0
Cc1nc(CN2CCC3(CCCN(Cc4cnn(C)c4)C3)C2=O)cs1 (stereo not given)	10
CC(NC(=O)CNCCn1cccn1)c1ccc2c(c1)OCCO2 (stereo not given)	9.76

molecular target: Chromo domain-containing protein 1 (Saccharomyces cerevisiae (strain ATCC 204508 / S288c) (Baker's yeast)) (UniProt P32657); assay: ScCHD-1 Enzyme Inhibition Assay; format: functional; parameters: scale not given: in the data most compounds retested in dose-response had high values; conditions: 30 µM
Sequence (P32657 whole entry, the tested form may be a part): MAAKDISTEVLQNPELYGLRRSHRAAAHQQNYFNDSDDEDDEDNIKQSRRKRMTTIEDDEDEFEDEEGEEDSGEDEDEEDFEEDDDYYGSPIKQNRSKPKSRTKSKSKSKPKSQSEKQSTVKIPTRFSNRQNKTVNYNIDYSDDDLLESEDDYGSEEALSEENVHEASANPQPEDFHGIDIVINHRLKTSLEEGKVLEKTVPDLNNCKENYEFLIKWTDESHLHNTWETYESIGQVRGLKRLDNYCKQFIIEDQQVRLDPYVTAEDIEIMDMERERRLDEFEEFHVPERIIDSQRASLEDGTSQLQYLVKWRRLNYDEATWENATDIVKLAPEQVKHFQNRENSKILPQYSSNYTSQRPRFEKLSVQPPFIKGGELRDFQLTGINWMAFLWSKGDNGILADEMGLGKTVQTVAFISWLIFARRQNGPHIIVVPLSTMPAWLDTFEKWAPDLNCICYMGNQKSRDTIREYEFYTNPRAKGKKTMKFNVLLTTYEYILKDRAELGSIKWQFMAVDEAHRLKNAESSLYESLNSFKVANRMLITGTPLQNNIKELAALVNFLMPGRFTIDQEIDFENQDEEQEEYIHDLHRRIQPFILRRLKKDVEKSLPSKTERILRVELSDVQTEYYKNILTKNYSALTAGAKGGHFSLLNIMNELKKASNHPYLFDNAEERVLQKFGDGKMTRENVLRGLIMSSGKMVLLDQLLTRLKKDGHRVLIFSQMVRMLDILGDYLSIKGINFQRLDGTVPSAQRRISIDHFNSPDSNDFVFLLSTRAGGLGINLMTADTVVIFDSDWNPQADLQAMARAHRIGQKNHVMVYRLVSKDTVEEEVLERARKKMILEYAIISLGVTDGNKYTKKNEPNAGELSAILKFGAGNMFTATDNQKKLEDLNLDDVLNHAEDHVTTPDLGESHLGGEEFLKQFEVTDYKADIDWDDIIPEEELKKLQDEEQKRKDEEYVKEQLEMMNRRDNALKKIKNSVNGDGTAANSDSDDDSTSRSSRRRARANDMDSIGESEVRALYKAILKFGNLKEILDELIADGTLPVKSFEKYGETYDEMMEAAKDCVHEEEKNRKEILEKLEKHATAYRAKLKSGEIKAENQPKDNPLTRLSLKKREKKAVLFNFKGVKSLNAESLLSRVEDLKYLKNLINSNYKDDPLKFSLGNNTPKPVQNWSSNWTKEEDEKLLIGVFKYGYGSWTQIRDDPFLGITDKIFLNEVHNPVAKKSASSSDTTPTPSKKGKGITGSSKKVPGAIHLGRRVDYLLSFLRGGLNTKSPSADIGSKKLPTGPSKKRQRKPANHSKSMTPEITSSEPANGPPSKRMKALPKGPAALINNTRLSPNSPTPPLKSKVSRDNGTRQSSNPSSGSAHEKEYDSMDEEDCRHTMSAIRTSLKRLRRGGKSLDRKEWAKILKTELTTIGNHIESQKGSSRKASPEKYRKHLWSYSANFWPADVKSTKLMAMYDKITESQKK

Compound	Percent Effect [%]
CCN(CC1CN(CCc2ccccn2)CCO1)c1cccnn1 (stereo not given)	2.6
O=C(NCc1ccc(-n2cncn2)nc1)c1ccoc1	-15.1
Cc1ccsc1C(=O)N1CC(C(=O)N2CCOCC2)C2(CCOCC2)C1 (stereo not given)	-5.38
Cn1ncc2c(=O)[nH]c(CN3CCCC3CC3CCCCC3)nc21 (stereo not given)	-8.17
CCN1C[C@H]2CCN(C(C)=O)CC[C@H]2S1(=O)=O	-7.45
COc1ccc(-c2nc(CN3CCOCS3(=O)=O)c(C)o2)cc1	-5.54
Cn1nc(C2CN(C(=O)c3cscn3)C2)c2nccnc21	-18.2
c1coc(CN2CCCC3(COCCN(Cc4c[nH]nn4)C3)C2)c1 (stereo not given)	-7.03
COCCO[C@@H]1C[C@H]2CN(C(=O)c3cnccn3)CCN2C1	-3.81
CC(=O)N1CCC(C(=O)c2cc(C)cnc2N)CC1	-4.18
Cc1ccc(C(=O)N(C)Cc2cc(Br)cs2)c(=O)[nH]1	-3.78
Cc1nc(C)n(CC2CN(CCc3ccncc3)CCO2)n1 (stereo not given)	-5.67
CN(CC(N)=O)S(=O)(=O)c1ccc(F)cc1Cl	-3.16
CC(=O)NCC1CCN(CC2CCOc3ccccc3C2)CC1 (stereo not given)	-2.81
Cc1nn(-c2ccccc2)nc1C(=O)N1CCCC1c1cnn(C)c1 (stereo not given)	7.07
CCC1=N[C@@]2(CC[C@@H]3CN(CC4CC4)C[C@@H]32)C(=O)N1C	-3.77
Cc1cccc2c1OCCC2NCc1c(C)nn(C)c1N(C)C (stereo not given)	-18.2
Cc1ccc(CN2C[C@@H]3COC[C@@H](NS(C)(=O)=O)[C@@H]3C2)o1	-8.24
CN(Cc1ccc(Cl)s1)C(=O)NCc1nnc2n1CCC2	-7.27
Cn1cnc(S(=O)(=O)N2CCN(Cc3ccco3)CC2)c1Cl	-0.35

Compound	Percent Effect [%]
CN(Cc1nc(-c2ccco2)no1)C1CCCN(c2cccnn2)C1 (stereo not given)	-10.1
CC(C)(O)CN1CCN(C(=O)c2sccc2C2CC2)CC1	-6.63
COc1ccccc1NC(=O)NCC(O)(c1ccccc1)C1CC1 (stereo not given)	-6.95
O=C(c1cccnc1)N1CCCC2(CCN(c3ccsc3)C2=O)C1 (stereo not given)	-9.17
CC(O)CN1CCN(Cc2csc(-c3ncccn3)n2)CC1 (stereo not given)	-4.73
O=C(c1ccc(O)c(Cl)c1)N1CCC(c2n[nH]c(C3CC3)n2)CC1	-0.322
Cn1cnc(S(=O)(=O)NCCCN2CCCCCC2)c1Cl	-6.58
CCOC(=O)CCNC(=O)N1CCN(c2nc3ccccc3n2C)CC1	-7.17
CC(=O)N1CCCCC1c1nc(N)ncc1-c1ccccc1 (stereo not given)	-3.68
Cc1nn(C)c(C)c1-c1cncc(C2CCN(S(C)(=O)=O)CC2)n1	0.849
Cc1nn(C)c(N2CCOCC2)c1CNCc1ccnc(N(C)C)c1	-2.85
O=C(C1CCC1)N1CCN(Cc2ccsc2)[C@H]2CS(=O)(=O)C[C@H]21	-0.294
CSC(C)C(=O)N1CCCN(Cc2cscn2)CC1 (stereo not given)	-13.2
CN(Cc1cccc(F)c1)C1CCN(CCc2ccccn2)CC1	-4.09
CNC(=O)[C@H]1CCS(=O)(=O)[C@@H]2CN(Cc3ccc(OC)cc3)C[C@H]12	2.99
O=C(NCC1CC1)[C@@H]1CCO[C@@H]2CCN(Cc3ccco3)C[C@H]21	-0.123
Cc1ccsc1C(=O)N1CC(C(=O)NCC2CC2)C2(CCOCC2)C1 (stereo not given)	-7.68
CCN(c1ccc(C(=O)N2CCCC2)cc1)S(=O)(=O)CC	2.93
Cc1nc(CN2CCC3(CCCN(Cc4cnn(C)c4)C3)C2=O)cs1 (stereo not given)	-5.7
CC(NC(=O)CNCCn1cccn1)c1ccc2c(c1)OCCO2 (stereo not given)	-7.52

— ChEMBL document CHEMBL3988442, “University of Dundee, Small-Polar-MMV Screening Library” (2021)
